What all share (assay): NCI-60 one-dose screen, 48 h (100 = growth as untreated, 0 = no growth, -100 = all killed)
In one test the test system is BT-549 breast. To be noted: 10 µM unless noted.
Another test relates to MDA-MB-435 melanoma. Particulars: 10 µM unless noted.
A further test has as its system SW-620 colon. Particulars: 10 µM unless noted.
In a further test the test system is MCF7 breast. Particulars: 10 µM.
For another test, the system named is HCT-116 colon. Particulars: 10 µM unless noted.
Another test deals with HCC-2998 colon. To be noted: 10 µM unless noted.
A further test relates to KM12 colon. To be noted: 10 µM unless noted.

This is part of a sample that, as a whole, favours compounds with a hit. Of some 83,000 tested, about 20% had one in any assay.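 Single-concentration screen, 48 h exposure, 96-well plates. Endpoint: percent growth. Below 10 = active.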 A number with no mark means an inactive call. Calls of active or inactive are those of the source.

For the compound `COc1ccc2occ(C3=C(c4c[nH]c5ccccc45)C(=O)NC3=O)c2c1`, the growth in the test on BT-549 breast was 35.7%; in the test on MDA-MB-435 melanoma, 1.76% (active); in the test on SW-620 colon it was 22.6%; in the test on MCF7 breast it was 21.6%; in the test on HCT-116 colon, 26.5%; in the test with HCC-2998 colon it was 74.5%. In addition, the growth with KM12 colon is 20.8%.

Turning to `COc1ccc(N2C(=O)CC(c3cc(OC)c(OC)c(OC)c3)C3C2=NC(=O)N3C)cc1` (centres undefined), the growth in the test on BT-549 breast was 109%; in the test with MDA-MB-435 melanoma, 101%; in the test on SW-620 colon it was 102%; in the test on MCF7 breast, 98.1%; in the test on HCT-116 colon it was 106%; in the test on HCC-2998 colon it was 117%. The growth in the test on KM12 colon is 105%.

With `COc1ccc(C2=NN(/C=C3\SC(=O)NC3=Nc3ccc(F)cc3)C(c3ccc(F)cc3)C2)cc1` (centres undefined), the growth in the test on BT-549 breast was 98%; in the test with MDA-MB-435 melanoma it was 106%; in the test with SW-620 colon, 99.2%; in the test with MCF7 breast, 94.5%; in the test on HCT-116 colon it was 105%; in the test on HCC-2998 colon, 101%. For the same compound, the growth with KM12 colon was 98.2%.

With `COc1cc(/C=C/C(=O)c2ccc(Cl)cc2)cc(CN2CCCCC2)c1O`, the growth in the test with BT-549 breast was 91.2%; with MDA-MB-435 melanoma it was 74%; in the test on SW-620 colon it was 88.6%; in the test on MCF7 breast, 48.1%; with HCT-116 colon it was 82.1%; in the test on HCC-2998 colon, 95.5%. The growth with KM12 colon is 72.6%.

Consider `Cn1c(/C=C(\C#N)c2ccccc2)nc2c(N3CCOCC3)nc(Cl)nc21`, for which the growth with BT-549 breast is -77.2% (active); with MDA-MB-435 melanoma, -84.7% (active); with SW-620 colon, -74.2% (active); in the test on MCF7 breast, -57.7% (active); with HCT-116 colon it was -78.1% (active); in the test on HCC-2998 colon it was -17.2% (active). Moreover, in the test with KM12 colon, the growth was -53% (active).

Take `N#C/C(=C\c1c(-c2ccccc2)[nH]c2ccccc12)C(=O)c1ccccc1`: the growth in the test on BT-549 breast was 61.5%; in the test on MDA-MB-435 melanoma it was 10.8%; with SW-620 colon it was 19.9%; in the test on MCF7 breast, 19.4%; in the test with HCT-116 colon, 30.4%; in the test with HCC-2998 colon, 60.1%. In addition, the growth in the test with KM12 colon was 28.2%.

`CCOC(=O)c1cc2c(n1Cc1ccccc1OC)-c1oncc1CCC2`: the growth is 54.9% in the test with BT-549 breast; -1.95% (active) in the test on MDA-MB-435 melanoma; 23.8% in the test on SW-620 colon; 14% with MCF7 breast; 29.5% in the test with HCT-116 colon; 53.6% with HCC-2998 colon. The growth in the test on KM12 colon was 41.9%.

As to `CCCSC1=NC2C(N(CC)C(=O)N2CC)N1/N=C/C=C/c1ccccc1[N+](=O)[O-]` (centres undefined), the growth in the test with BT-549 breast is 30.7%; in the test with MDA-MB-435 melanoma, -30.1% (active); in the test with SW-620 colon it was 37.3%; with MCF7 breast, 21.8%; in the test with HCT-116 colon it was 7.28% (active); in the test with HCC-2998 colon, 15%. The growth in the test with KM12 colon is 14.9%.

With `CC1=C(C(=O)OCC2CCN(C(=O)OC(C)(C)C)CC2)[C@@H](c2cccc(C#N)c2)C2=C(CC(C)(C)CC2=O)N1`, the growth in the test on BT-549 breast is 50.3%; in the test with MDA-MB-435 melanoma, 41.4%; with SW-620 colon it was 29.6%; in the test with MCF7 breast, 30.5%; in the test with HCT-116 colon, 17.1%; in the test on HCC-2998 colon it was 75.6%. The growth with KM12 colon is 36%.

For the compound `COc1cc(/C=C/C(=O)N2c3ccccc3CC2C)c(OC)c2c1OCO2` (centres undefined), the growth in the test with BT-549 breast was 97.7%; in the test on MDA-MB-435 melanoma it was 85.8%; in the test on SW-620 colon it was 93.8%; in the test with MCF7 breast it was 91.6%; in the test with HCT-116 colon, 97.2%; in the test on HCC-2998 colon, 100%. Moreover, in the test on KM12 colon, the growth is 93.8%.

In the case of `COc1ccc(/C=C2\NC(=O)NC2=O)cc1O`, the growth was 94.1% with BT-549 breast; 94.7% in the test with MDA-MB-435 melanoma; 109% with SW-620 colon; 100% in the test on MCF7 breast; 89.3% with HCT-116 colon; 107% with HCC-2998 colon. Further, the growth in the test with KM12 colon is 102%.

On to `CCOc1cccc(/C=N/NC(=O)C(=O)Nc2cccc(C(F)(F)F)c2)c1O`, for which the growth is 45.4% with BT-549 breast; 49.6% with MDA-MB-435 melanoma; 32% with SW-620 colon; 11.8% in the test on MCF7 breast; 32% in the test on HCT-116 colon; 5.43% (active) in the test on HCC-2998 colon. For the same compound, the growth in the test on KM12 colon was 27.8%.

Take `CC(=S)NC(=O)C(=O)/C=C1/NC(=O)C(=O)S1`: the growth in the test with BT-549 breast was 106%; in the test with MDA-MB-435 melanoma it was 106%; in the test on SW-620 colon, 106%; in the test with MCF7 breast, 104%; with HCT-116 colon, 114%; with HCC-2998 colon it was 108%. The growth in the test on KM12 colon is 107%.

Turning to `CC1(C)CC2(C)OC2C2(C1)N=NC(=Nc1ccccc1)O2` (centres undefined), the growth with BT-549 breast was -19.1% (active); in the test with MDA-MB-435 melanoma, 59.5%; in the test on SW-620 colon it was 23%; with MCF7 breast it was 23.9%; with HCT-116 colon it was 20%; in the test on HCC-2998 colon it was 102%. For the same compound, the growth in the test on KM12 colon is 87.7%.

As to `CCCCc1ccc(NS(=O)(=O)c2cc3c4c(c2)CCN4C(=O)CC3)cc1`, the growth in the test on BT-549 breast was 0.335% (active); in the test on MDA-MB-435 melanoma it was 29.6%; with SW-620 colon it was 25.3%; with MCF7 breast, 16.2%; in the test on HCT-116 colon it was 13.4%; in the test on HCC-2998 colon it was 19%. Besides, the growth in the test on KM12 colon was 21%.

For `COc1ccc(CCN2C(=O)/C(=C/c3ccc(C4Oc5ccccc5C5CC(c6cccc(OC)c6)=NN54)cc3)SC2=S)cc1` (centres undefined), the growth in the test with BT-549 breast was 108%; with MDA-MB-435 melanoma it was 104%; in the test on SW-620 colon it was 98.4%; with MCF7 breast, 93%; with HCT-116 colon it was 102%; with HCC-2998 colon, 98.6%. For the same compound, the growth with KM12 colon is 105%.

As for `CSc1nc2c(c(=O)[nH]1)N=C1c3ccccc3C(=O)C1C(c1ccc(F)cc1)N2` (centres undefined), the growth in the test with BT-549 breast was 97.2%; in the test on MDA-MB-435 melanoma, -2.38% (active); in the test with SW-620 colon, 54.5%; with MCF7 breast it was 40.4%; in the test with HCT-116 colon it was 48.4%; in the test with HCC-2998 colon, 64.9%. Besides, the growth with KM12 colon is 41.7%.

(Values after PubChem BioAssay (NCI).)
